Laboratory results reported in the supplement of paper PMC8728848.
Shown is part of a subset that was picked to be rich in the strongest signals.

What was measured:
Test in all cases: glycan array binding signal (z-score within array); higher = stronger binding
Settings in all cases: glycan notation: IUPAC condensed, linker removed
[1] = biological target: Gal(b1-3)GalNAc(b1-4)[Neu5Ac(a2-3)]Gal(b1-4)Glc
In short: (§1)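 The binding signal is a Z-score computed within each array and averaged over linkers. Arrays of the same protein sequence at different concentrations or buffers were also averaged together. Data originate from 3228 arrays in the Consortium for Functional Glycomics database, kept only where the protein sequence was available.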

[2] = biological target: Gal(b1-3)GlcNAc(b1-3)Gal(b1-4)Glc
In short: as §1

Neu(a2-3)Gal(b1-4)Glc = biological target: Neu(a2-3)Gal(b1-4)Glc
In short: as §1

[3] = biological target: Neu(a2-3)Gal6S(b1-4)[Fuc(a1-3)]GlcN(b1-3)Gal(b1-4)Glc
In short: as §1

[4] = biological target: Neu5Ac(a2-3)Gal(b1-4)[Fuc(a1-3)]GlcNAc(b1-3)Gal(b1-4)Glc
In short: as §1

[5] = biological target: Neu5Ac(a2-3)Gal(b1-4)[Fuc(a1-3)]GlcNAc6S(b1-3)Gal(b1-4)Glc
In short: as §1

[6] = biological target: Neu5Ac(a2-3)Gal6S(b1-4)[Fuc(a1-3)]GlcNAc(b1-3)Gal(b1-4)Glc
In short: as §1

[7] = biological target: Neu5Ac(a2-3)Gal6S(b1-4)[Fuc(a1-3)]GlcNAc6S(b1-3)Gal(b1-4)Glc
In short: as §1

[8] = biological target: Neu5Ac(a2-8)Neu5Ac(a2-8)Neu5Ac(a2-8)Neu5Ac(a2-8)Neu5Ac(a2-8)Neu5Ac(a2-8)Neu5Ac
In short: as §1

[9] = biological target: Neu5Ac(a2-8)Neu5Ac(a2-8)Neu5Ac(a2-8)Neu5Ac(a2-8)Neu5Ac(a2-8)Neu5Ac(a2-8)Neu5Ac(a2-8)Neu5Ac(a2-8)Neu5Ac
In short: as §1

[10] = biological target: Neu5Ac(a2-8)Neu5Ac(a2-8)Neu5Ac(a2-8)Neu5Ac(a2-8)Neu5Ac(a2-8)Neu5Ac(a2-8)Neu5Ac(a2-8)Neu5Ac(a2-8)Neu5Ac(a2-8)Neu5Ac(a2-8)Neu5Ac
In short: as §1

[11] = biological target: Neu5Ac9Ac(a2-6)Gal(b1-4)GlcNAc
In short: as §1

[12] = biological target: Gal(b1-3)GalNAc(b1-4)Gal3S(b1-4)Glc
In short: as §1

[13] = biological target: Gal(b1-3)GalNAc(b1-4)[Neu5Gc(a2-3)]Gal(b1-4)Glc
In short: as §1

[14] = biological target: Gal(b1-3)[Neu5Ac(a2-6)]GalNAc(b1-4)Gal(b1-4)Glc
In short: as §1

[15] = biological target: Gal(b1-4)GlcNAc(b1-2)[Gal(b1-4)GlcNAc(b1-4)]Man(a1-3)[Gal(b1-4)GlcNAc(b1-2)Man(a1-6)]Man(b1-4)GlcNAc(b1-4)GlcNAc
In short: as §1

Gal(b1-4)GlcNAc(b1-3)Fuc = biological target: Gal(b1-4)GlcNAc(b1-3)Fuc
In short: as §1

Glc(a1-3)Glc = biological target: Glc(a1-3)Glc
In short: as §1

[16] = biological target: Glc(a1-3)Glc(a1-3)Man(a1-2)Man(a1-2)Man(a1-3)[Man(a1-3)[Man(a1-6)]Man(a1-6)]Man(b1-4)GlcNAc
In short: as §1

[17] = biological target: Glc(a1-6)Glc(a1-6)Glc(a1-6)Glc(a1-6)Glc
In short: as §1

[18] = biological target: Glc(a1-6)Glc(a1-6)Glc(a1-6)Glc(a1-6)Glc(a1-6)Glc(a1-6)Glc(a1-6)Glc(a1-6)Glc
In short: as §1

Glc(b1-2)Glc = biological target: Glc(b1-2)Glc
In short: as §1

[19] = biological target: Glc(b1-3)Glc(b1-3)Glc(b1-3)Glc(b1-3)Glc(b1-3)Glc(b1-3)Glc(b1-3)Glc(b1-3)Glc(b1-3)Glc(b1-3)Glc
In short: as §1

[20] = biological target: Glc(b1-4)Glc(b1-4)Glc(b1-4)Glc(b1-4)Glc(b1-4)Glc(b1-4)Glc
In short: as §1

[21] = biological target: Glc(b1-4)Glc(b1-4)Glc(b1-4)Glc(b1-4)Glc(b1-4)Glc(b1-4)Glc(b1-4)Glc(b1-4)Glc
In short: as §1

[22] = biological target: Glc(b1-6)Glc(b1-6)Glc(b1-6)Glc
In short: as §1

[23] = biological target: GlcA(b1-3)GlcNAc(b1-4)GlcA(b1-3)GlcNAc(b1-4)GlcA(b1-3)GlcNAc(b1-4)GlcA(b1-3)GlcNAc(b1-4)GlcA(b1-3)GlcNAc(b1-4)GlcA(b1-3)GlcNAc(b1-4)GlcA(b1-3)GlcNAc
In short: as §1

GlcNAc(a1-4)Gal = biological target: GlcNAc(a1-4)Gal
In short: as §1

GlcNAc(b1-2)Man = biological target: GlcNAc(b1-2)Man
In short: as §1

GlcNAc(b1-4)GlcNAc = biological target: GlcNAc(b1-4)GlcNAc
In short: as §1

[24] = biological target: Man(a1-2)Man(a1-2)Man(a1-3)[Man(a1-2)Man(a1-3)[Man(a1-2)Man(a1-6)]Man(a1-6)]Man(b1-4)GlcNAc(b1-4)GlcNAc
In short: as §1

Man(a1-3)[Man(a1-6)]Man = biological target: Man(a1-3)[Man(a1-6)]Man
In short: as §1

Neu5Ac(a2-3)Gal = biological target: Neu5Ac(a2-3)Gal
In short: as §1

[25] = biological target: Neu5Ac(a2-3)Gal(b1-3)GalNAc(b1-4)[Neu5Ac(a2-3)]Gal(b1-4)Glc
In short: as §1

[26] = biological target: Neu5Ac(a2-3)Gal(b1-4)[Fuc(a1-3)]GlcNAc(b1-3)Gal
In short: as §1

[27] = biological target: Neu5Ac(a2-3)[GalNAc(b1-4)]Gal(b1-3)GalNAc(b1-4)[Neu5Ac(a2-3)]Gal(b1-4)Glc
In short: as §1

[28] = biological target: Neu5Ac(a2-3)[GalNAc(b1-4)]Gal(b1-4)Glc
In short: as §1

[29] = biological target: Neu5Ac(a2-8)Neu5Ac(a2-3)[Gal(b1-3)GalNAc(b1-4)]Gal(b1-4)Glc
In short: as §1

Neu5Ac(b2-3)Gal(b1-4)Glc = biological target: Neu5Ac(b2-3)Gal(b1-4)Glc
In short: as §1

Rha(a1-6)Glc = biological target: Rha(a1-6)Glc
In short: as §1

Neu(a2-6)Gal(b1-4)Glc = biological target: Neu(a2-6)Gal(b1-4)Glc
In short: as §1

[30] = biological target: Neu5Ac(a2-3)Gal(b1-3)GalNAc(b1-4)Gal(b1-4)Glc
In short: as §1

[31] = biological target: Neu5Ac(a2-3)Gal(b1-3)GlcNAc(b1-3)[Fuc(a1-3)[Gal(b1-4)]GlcNAc(b1-6)]Gal(b1-4)Glc
In short: as §1

[32] = biological target: Neu5Ac(a2-6)Gal(b1-4)GlcNAc(b1-3)[Neu5Ac(a2-6)Gal(b1-4)GlcNAc(b1-6)]Gal(b1-4)Glc
In short: as §1

[33] = biological target: Neu5Ac(a2-9)Neu5Ac(a2-3)Gal(b1-4)Glc
In short: as §1

Neu5Gc(a2-3)Gal(b1-4)Glc = biological target: Neu5Gc(a2-3)Gal(b1-4)Glc
In short: as §1

B1: MIC1 (Neospora caninum), Q8WRS0 (protein)
chain: AGAKTYGEASQPSASARSLQGALDTWCQEVFKKLCDDGYSKMCIPANQVVARQGLGRKDQQKLVWRCYDSAAFLAEGDENNVLSCVDDCGVSIPCPGGVDRDNSTHATRHDELSQLIKEGVVRYCSGFQAAANSYCNKRYPGTVARKSKGFGHKEPVKWRCYKPESLLFSVFSECVSNCGTTWSCPGGRLGTATNLDKKHFTDESGILQALTSVPKACPVGLVCLPRDQNPPACLDDNGNVPE
glycan array binding signal (z-score) [1]: -0.344
glycan array binding signal (z-score) [2]: -0.441
glycan array binding signal (z-score) (Neu(a2-3)Gal(b1-4)Glc): -0.422
glycan array binding signal (z-score) [3]: -0.441
glycan array binding signal (z-score) [4]: -0.359
glycan array binding signal (z-score) [5]: 0.848
glycan array binding signal (z-score) [6]: 6.08
glycan array binding signal (z-score) [7]: 4.92
glycan array binding signal (z-score) [8]: 0.538
glycan array binding signal (z-score) [9]: -0.166
glycan array binding signal (z-score) [10]: -0.291
glycan array binding signal (z-score) [11]: -0.428

B2: MIC4-A5 (Toxoplasma gondii), Q9XZH7 (protein)
chain: SPDFHDEVECVHTGNIGSKAQTIGEVKRASSLSECRARCQAEKECSHYTYNVKSGLCYPKRGKPQFYKYLGDMTGSRTCDTS
glycan array binding signal (z-score) [12]: 5.56
glycan array binding signal (z-score) [1]: 5.3
glycan array binding signal (z-score) [13]: 4.89
glycan array binding signal (z-score) [14]: 6.12
glycan array binding signal (z-score) [15]: 3.22
glycan array binding signal (z-score) (Gal(b1-4)GlcNAc(b1-3)Fuc): -0.248
glycan array binding signal (z-score) (Glc(a1-3)Glc): -0.306
glycan array binding signal (z-score) [16]: -0.323
glycan array binding signal (z-score) [17]: -0.323
glycan array binding signal (z-score) [18]: -0.323
glycan array binding signal (z-score) (Glc(b1-2)Glc): -0.32
glycan array binding signal (z-score) [19]: -0.323
glycan array binding signal (z-score) [20]: -0.323
glycan array binding signal (z-score) [21]: -0.323
glycan array binding signal (z-score) [22]: -0.323
glycan array binding signal (z-score) [23]: -0.323
glycan array binding signal (z-score) (GlcNAc(a1-4)Gal): -0.323
glycan array binding signal (z-score) (GlcNAc(b1-2)Man): -0.323
glycan array binding signal (z-score) (GlcNAc(b1-4)GlcNAc): -0.323
glycan array binding signal (z-score) [24]: -0.323
glycan array binding signal (z-score) (Man(a1-3)[Man(a1-6)]Man): -0.323
glycan array binding signal (z-score) (Neu5Ac(a2-3)Gal): -0.323
glycan array binding signal (z-score) [25]: -0.191
glycan array binding signal (z-score) [26]: -0.323
glycan array binding signal (z-score) [27]: -0.323
glycan array binding signal (z-score) [28]: -0.311
glycan array binding signal (z-score) [29]: 6.1
glycan array binding signal (z-score) (Neu5Ac(b2-3)Gal(b1-4)Glc): -0.32
glycan array binding signal (z-score) (Rha(a1-6)Glc): -0.322

B3: MIC13 (Toxoplasma gondii), A0A125YWL1 (protein)
chain: IQLRQHRNGLGVEQSFVSEETDIVGGRISSLQAELDSYCHNRYKQLCDGGNKKFCDKTGVARYGTGIQSQQTAEWRCYFAEVLKPSGRKVQCVDDCGNYFPCLGVVDPNDTFHATAHNQILNFIKDGVEKHCSPFQMAGNNYCQGVLADTVARKDTGTASQKAKAWRCYKKDSLTYEARSICVDNCGGEIECPGGRSETSGELLSQHYTREKELQKVIESQSAPCHDACVATPINPPICADTESLLQSTKRSRAQRFIDDACQKLFNCHCKKDKKFCTTVVARKDRGRAGSQNDAEWRCYSLEELDFQKTNPSCIDECGNELPCQGAVPEESTHHITWTKLPSKIDEATQKFCTERQRAANDYCASEFADSLARYGPGAGDQTSQFRCIKKAAMRADAEGQCADSCKGTETCGGGRSRLDGPLSVDDVLNAHEGISEAMKSASTEC
glycan array binding signal (z-score) [13]: -0.151
glycan array binding signal (z-score) (Neu(a2-3)Gal(b1-4)Glc): -0.234
glycan array binding signal (z-score) (Neu(a2-6)Gal(b1-4)Glc): -0.287
glycan array binding signal (z-score) [30]: -0.287
glycan array binding signal (z-score) [31]: -0.243
glycan array binding signal (z-score) [5]: 0.435
glycan array binding signal (z-score) [7]: 2.31
glycan array binding signal (z-score) [32]: -0.287
glycan array binding signal (z-score) [33]: 8.12
glycan array binding signal (z-score) (Neu5Gc(a2-3)Gal(b1-4)Glc): -0.038
